Experimental data: PubChem BioAssay (NCI)
Several values for one entry are separate records, joined by “and”; a condition that tells them apart may be missing. Equal values may be shown once. This is part of a sample that, as a whole, favours compounds with a hit. Of some 79,000 tested, about 15% had one in any assay. Values without a mark were called inactive. Activity calls are given as the source filed them. No stated cut-off is given here; in the data, active means growth inhibition above about 70%; inactive means the rest.

Tests used:
[1] = NCI Yeast Anticancer Drug Screen. Data for the rad50 strain (AID 155);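 further: 0% = growth of vehicle-only cultures of the same strain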; conditions: S. cerevisiae rad50 strain growth inhibition, hits give high values
How it was run: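 A DNA repair-deficient yeast mutant serves as the test organism; compound-induced growth inhibition is calculated against vehicle-treated cells.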

[2] = NCI Yeast Anticancer Drug Screen. Data for the mec2-1 strain (AID 157); conditions: S. cerevisiae mec2-1 strain, hits give high values
How it was run: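 Readout is yeast growth inhibition, normalised to vehicle-treated controls, in the mec2-1 strain exposed to compound.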

[3] = NCI Yeast Anticancer Drug Screen. Data for the sgs1 mgt1 strain (AID 161);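 further: 0% = growth of cultures given vehicle only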; conditions: S. cerevisiae sgs1 mgt1 strain, hits give high values
How it was run: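 Growth of a repair-deficient yeast mutant was monitored after compound treatment and expressed as inhibition relative to vehicle-treated cultures.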

[4] = NCI Yeast Anticancer Drug Screen. Data for the cln2 rad14 strain (AID 165);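 further: 0% = growth equal to vehicle treated cultures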; conditions: S. cerevisiae cln2 rad14 strain, hits give high values
How it was run: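 Relative to vehicle controls, growth inhibition of compound-treated cln2 rad14 yeast was recorded.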

[5] = NCI Yeast Anticancer Drug Screen. Data for the bub3 strain (AID 167); conditions: S. cerevisiae bub3 mutant strain, hits give high values
How it was run: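 Inhibition values come from growth of compound-treated mutant yeast normalised to vehicle-treated controls.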

[6] = NCI Yeast Anticancer Drug Screen. Data for the mlh1 rad18 strain (AID 175); conditions: S. cerevisiae mlh1 rad18 strain growth inhibition, hits give high values
How it was run: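 Test agents were incubated with a yeast strain of defined genotype (DNA damage repair defect). Inhibition of growth was derived by comparison with vehicle-exposed cultures.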

[7] = at 5.0 µM (retest, dose inferred, filed as 0.5)
[8] = at 50.0 µM (retest, dose inferred, filed as 5.0)

Structure (SMILES)	growth inhibition [1, 7]	growth inhibition [1, 8]	growth inhibition ([1]; at 50.0 µM)	growth inhibition [2, 7]	growth inhibition [2, 8]	growth inhibition ([2]; at 50.0 µM)	growth inhibition [3, 7]	growth inhibition [3, 8]	growth inhibition ([3]; at 50.0 µM)	growth inhibition [4, 7]	growth inhibition [4, 8]	growth inhibition ([4]; at 50.0 µM)	growth inhibition [5, 7]	growth inhibition [5, 8]	growth inhibition ([5]; at 50.0 µM)	growth inhibition [6, 7]	growth inhibition [6, 8]	growth inhibition ([6]; at 50.0 µM)
ClCCN(CCCl)c1ccc(C2N(Cc3ccc(Cl)cc3)CCCN2Cc2ccc(Cl)cc2)cc1	11%	56%	98.5% (active)	10%	39%	98.5% (active)	16%	68%	98.8% (active)	4%	24%	94.9% (active)	7%	35%	98.8% (active)	33%	94% (active)	98.4% (active)
O=C1c2ccccc2-c2c3c(cc4ccnc1c24)OCO3	96% (active)	97% (active)	86.2% (active) and 86.5% (active)	57%	96% (active)	84.8% (active) and 88.2% (active)	50%	96% (active)	86.6% (active) and 86.2% (active)	37%	95% (active)	81.7% (active) and 87% (active)	61%	95% (active)	87.5% (active) and 87.3% (active)	73% (active)	95% (active)	85.8% (active) and 88% (active)
C=CO/C(C)=C(\[Se]c1ccccc1)C(C)=O	4%	89% (active)	93.4% (active)	3%	91% (active)	85.9% (active)	7%	89% (active)	91.8% (active)	-10%	38%	57%	-8%	65%	75% (active)	6%	91% (active)	91% (active)
COc1c(Br)cc(/C=C(/C)[N+](=O)[O-])cc1Br	23%	66%	91.3% (active)	12%	57%	92.5% (active)	43%	74% (active)	31.8%	29%	61%	71.2% (active)	46%	79% (active)	91.8% (active)	13%	59%	82.3% (active)
O/N=C/c1ccc2c(c1)OCO2	91% (active)	99% (active)	-1.6%	100% (active)	100% (active)	-1.95%	46%	100% (active)	38.3%	35%	99% (active)	-34.2%	98% (active)	99% (active)	4.25%	99% (active)	99% (active)	-14.1%
O=c1oc2ccccc2c(O)c1C(c1ccc(-c2ccccc2)cc1)c1c(O)c2ccccc2oc1=O	9%	52%	78.1% (active)	7%	97% (active)	89.8% (active)	-16%	97% (active)	81.6% (active)	19%	97% (active)	85.2% (active)	14%	97% (active)	77.5% (active)	16%	88% (active)	89.3% (active)
O=[N+]([O-])O.O=[N+]([O-])O.[NH-]C1CCCCC1[NH-].[Pt+2] (centres undefined)	33%	96% (active)	52.1%	25%	95% (active)	90.7% (active)	57%	100% (active)	79.5% (active)	45%	97% (active)	86.4% (active)	56%	100% (active)	88.9% (active)	16%	75% (active)	92.3% (active)
CCCCCCNC(=O)CI	-3%	88% (active)	42.7%	-2%	91% (active)	75.2% (active)	-5%	87% (active)	16.7%	-1%	46%	-17.4%	5%	84% (active)	59.2%	-3%	93% (active)	50.4%
Cc1cccc(C)c1NC(=O)/C(CC(=O)CC(c1ccccc1)c1c(O)c2ccccc2oc1=O)=N/O (centres undefined)	26%	60%	1.1%	20%	34%	-5.8%	13%	55%	-1.5%	28%	45%	-10.4%	35%	50%	4.85%	25%	43%	2.1%
O=S(=O)([O-])[O-].[Fe+2].c1ccc(/C(=N\Nc2ccccn2)c2ccccn2)cc1	3%	33%	12.9%	-2%	39%	82.2% (active)	-4%	22%	16.1%	-3%	-8%	13.5%	1%	1%	1.75%	-3%	7%	25.8%
CCC[CH2][Sn]1([CH2]CCC)[O]CC(CN(C)Cc2ccccc2)[O]1 (centres undefined)	3%	3%	88.7% (active)	12%	12%	90.1% (active)	-5%	-5%	20.2%	-2%	-2%	89.2% (active)	-1%	-1%	87.5% (active)	0%	0%	81.8% (active)
O=P1(Oc2ccccc2)C(c2ccccc2)C(c2ccccc2)=NN1c1ccccc1 (centres undefined)	29%	29%	90.7% (active)	12%	12%	91% (active)	23%	23%	89.2% (active)	23%	23%	90.8% (active)	5%	5%	90.1% (active)	11%	11%	89.6% (active)
C[n+]1[se]nc2cc(C(=O)c3ccccc3)ccc21 (tested in a mixture with another compound)	99% (active)	99% (active)	99.3% (active)	99% (active)	99% (active)	99.2% (active)	98% (active)	99% (active)	99% (active)	96% (active)	99% (active)	99% (active)	98% (active)	99% (active)	99% (active)	99% (active)	99% (active)	99.3% (active)
CC[N+](C)(CC)CCNC(=O)C(O)(c1ccccc1)c1ccccc1	-8%	40%	92.7% (active)	-13%	52%	95.5% (active)	-6%	36%	96.5% (active)	-2%	35%	93.2% (active)	-5%	23%	95.1% (active)	-1%	40%	94.4% (active)
COc1cccc(C(Cc2ccc(N3C(N)=NC(N)=NC3(C)C)cc2)C(=O)Nc2ccc(S(=O)(=O)F)cc2)c1 (centres undefined)	8%	96% (active)	99.5% (active)	-139%	99% (active)	99.6% (active)	1%	99% (active)	99.8% (active)	-1%	92% (active)	96.7% (active)	1%	98% (active)	95% (active)	6%	99% (active)	99.4% (active)
O=C([O][Hg][CH2]C1CC(O)CC([CH2][Hg][O]C(=O)c2ccccc2)O1)c1ccccc1 (centres undefined)	98% (active)	98% (active)	99% (active)	98% (active)	99% (active)	99.2% (active)	99% (active)	99% (active)	99.3% (active)	96% (active)	97% (active)	97.4% (active)	97% (active)	99% (active)	98.5% (active)	99% (active)	99% (active)	98.6% (active)
C[CH2][Sn][CH2]C.c1cc[c]([Ge]([c]2ccccc2)[c]2ccccc2)cc1.c1cc[c]([Sn]([c]2ccccc2)[c]2ccccc2)cc1	99% (active)	96% (active)	99.2% (active)	99% (active)	98% (active)	99.5% (active)	100% (active)	98% (active)	99.5% (active)	98% (active)	97% (active)	98.4% (active)	99% (active)	95% (active)	99.3% (active)	99% (active)	97% (active)	98.8% (active)
Oc1c(-c2ccccc2)cc(-[n+]2c(-c3ccccc3)cc(-c3ccccc3)cc2-c2ccccc2)cc1-c1ccccc1	97% (active)	99% (active)	91.7% (active)	98% (active)	99% (active)	92.7% (active)	98% (active)	99% (active)	89.6% (active)	98% (active)	98% (active)	89.8% (active)	99% (active)	99% (active)	89.8% (active)	98% (active)	99% (active)	91.5% (active)
